Reference: PubChem BioAssay (Tox21)
Results filed as inconclusive are left out. Entries that show only a call come without a potency. Active and inactive are the calls of the source. Calls follow the shape of the dose curve; as a rule, active = well fitted curve in the direction sought with a large enough effect in the repeat runs; inconclusive = weak or mixed curves; inactive = no such curve, though single readings can be large; an effect the other way counts as inactive or inconclusive.

Key:
[1] = target: Cytochrome P450 2D6 (Homo sapiens) (UniProt P10635); test: Cytochrome P450 Family 2 Subfamily D Member 6 (CYP2D6) small molecule antagonists: luciferase reporter qHTS assay (AID 1671196); also: series mostly up to about 120 µM; nearly all actives have a fitted effect of over 50% in size
Cytochrome P450 2D6 (Homo sapiens), sequence (P10635 whole entry, looked up): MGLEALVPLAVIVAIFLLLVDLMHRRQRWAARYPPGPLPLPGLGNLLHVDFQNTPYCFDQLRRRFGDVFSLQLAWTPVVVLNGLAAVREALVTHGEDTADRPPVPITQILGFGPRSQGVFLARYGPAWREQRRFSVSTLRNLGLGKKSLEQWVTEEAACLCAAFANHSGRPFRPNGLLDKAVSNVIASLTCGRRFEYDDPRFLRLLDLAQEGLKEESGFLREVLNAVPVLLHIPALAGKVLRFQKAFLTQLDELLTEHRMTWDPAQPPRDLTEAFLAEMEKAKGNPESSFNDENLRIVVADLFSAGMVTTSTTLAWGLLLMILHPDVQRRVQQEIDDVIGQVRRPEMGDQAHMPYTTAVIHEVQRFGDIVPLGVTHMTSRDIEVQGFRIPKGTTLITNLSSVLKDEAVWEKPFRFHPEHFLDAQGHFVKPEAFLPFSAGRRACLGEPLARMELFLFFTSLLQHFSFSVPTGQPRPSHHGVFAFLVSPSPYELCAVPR
Outline: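 Chemicals tested for interference with CYP2D6 activity; proluciferin substrate, NADPH regeneration, 1 h at room temperature, luminescent detection.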

[2] = target: Cytochrome P450 2C19 (Homo sapiens) (UniProt P33261); test: Cytochrome P450 Family 2 Subfamily C Member 19 (CYP2C19) small molecule antagonists: luciferase reporter qHTS assay (AID 1671197); also: nearly all actives have a fitted effect of over 65% in size; also: potency is read from the fitted curve at half-maximal effect
Cytochrome P450 2C19 (Homo sapiens), sequence (P33261 whole entry, looked up): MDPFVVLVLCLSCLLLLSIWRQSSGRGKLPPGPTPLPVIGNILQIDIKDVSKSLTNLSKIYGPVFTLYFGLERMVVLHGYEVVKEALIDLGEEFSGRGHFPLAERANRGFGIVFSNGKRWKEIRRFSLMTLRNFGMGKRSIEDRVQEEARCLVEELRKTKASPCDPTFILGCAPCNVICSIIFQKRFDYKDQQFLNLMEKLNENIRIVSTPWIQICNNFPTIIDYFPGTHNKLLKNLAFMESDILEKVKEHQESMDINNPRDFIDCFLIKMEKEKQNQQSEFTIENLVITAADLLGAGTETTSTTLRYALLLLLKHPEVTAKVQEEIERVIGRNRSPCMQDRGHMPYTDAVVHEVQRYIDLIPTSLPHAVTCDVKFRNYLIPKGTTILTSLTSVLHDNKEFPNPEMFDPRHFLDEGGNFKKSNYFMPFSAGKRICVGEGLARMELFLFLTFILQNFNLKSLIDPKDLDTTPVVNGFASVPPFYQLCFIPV
Outline: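 Luminescent readout of CYP2C19 activity: luciferin product detected 20 min after adding detection reagent. Before that, compound and enzyme-substrate mix preincubated 10 min at room temperature; NADPH-regenerating system started a 1 h, 37C reaction. Ketoconazole as positive control.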

[3] = target: Cytochrome P450 2C9 (Homo sapiens) (UniProt P11712); test: Cytochrome P450 Family 2 Subfamily C Member 9 (CYP2C9) small molecule antagonists: luciferase reporter qHTS assay (AID 1671198); also: nearly all actives have a fitted effect of over 50% in size; also: potency is read from the fitted curve at half-maximal effect
Cytochrome P450 2C9 (Homo sapiens), sequence (P11712 whole entry, looked up): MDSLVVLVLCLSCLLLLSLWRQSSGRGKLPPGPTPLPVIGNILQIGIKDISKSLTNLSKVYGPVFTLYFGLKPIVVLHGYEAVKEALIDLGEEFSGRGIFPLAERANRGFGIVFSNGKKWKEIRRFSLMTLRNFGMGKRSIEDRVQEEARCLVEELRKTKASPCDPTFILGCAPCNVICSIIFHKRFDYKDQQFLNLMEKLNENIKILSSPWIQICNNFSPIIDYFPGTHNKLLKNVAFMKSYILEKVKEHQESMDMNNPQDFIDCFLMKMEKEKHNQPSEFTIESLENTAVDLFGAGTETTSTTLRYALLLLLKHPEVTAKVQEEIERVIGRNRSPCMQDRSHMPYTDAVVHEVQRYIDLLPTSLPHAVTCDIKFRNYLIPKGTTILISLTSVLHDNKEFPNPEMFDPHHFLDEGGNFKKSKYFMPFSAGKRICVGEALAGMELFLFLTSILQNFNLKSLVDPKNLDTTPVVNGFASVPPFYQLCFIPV
Outline: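 Enzyme-substrate mix preincubated with compound 10 min at room temperature; reaction started with NADPH regeneration solution, 1 h 37C. Luminescent luciferin product read after 20 min detection reagent.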

[4] = target: Cytochrome P450 1A2 (Homo sapiens) (UniProt P05177); test: Cytochrome P450 Family 1 Subfamily A Member 2 (CYP1A2) small molecule antagonists: luciferase reporter qHTS assay (AID 1671199); also: nearly all actives have a fitted effect of over 50% in size; also: potency is read from the fitted curve at half-maximal effect
Cytochrome P450 1A2 (Homo sapiens), sequence (P05177 whole entry, looked up): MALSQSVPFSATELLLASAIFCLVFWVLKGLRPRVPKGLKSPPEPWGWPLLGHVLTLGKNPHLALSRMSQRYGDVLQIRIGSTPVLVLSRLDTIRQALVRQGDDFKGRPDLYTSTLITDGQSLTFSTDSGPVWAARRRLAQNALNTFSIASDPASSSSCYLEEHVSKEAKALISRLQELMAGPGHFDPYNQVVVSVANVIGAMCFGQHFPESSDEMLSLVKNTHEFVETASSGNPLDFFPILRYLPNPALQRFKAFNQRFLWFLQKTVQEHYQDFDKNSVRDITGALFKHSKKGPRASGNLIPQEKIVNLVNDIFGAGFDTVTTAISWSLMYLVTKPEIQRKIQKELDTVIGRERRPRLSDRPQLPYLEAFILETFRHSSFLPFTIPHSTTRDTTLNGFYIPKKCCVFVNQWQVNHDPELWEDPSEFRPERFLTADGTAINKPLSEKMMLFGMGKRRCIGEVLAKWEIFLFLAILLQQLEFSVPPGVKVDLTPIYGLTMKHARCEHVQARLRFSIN
Outline: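 Read-out is luminescence from luciferin detection reagent (20 min) proportional to CYP1A2 activity; compounds in DMSO preincubated 10 min with enzyme and proluciferin substrate, then NADPH regeneration solution, 1 h, room temperature.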

[5] = target: Voltage-gated inwardly rectifying potassium channel KCNH2 (Homo sapiens) (UniProt Q12809); test: Human Ether-a-go-go-Related Gene (hERG) channel small molecule antagonists: fluorescence cell-based qHTS assay (AID 1671200);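 also: hERG-expressing U2OS cells given a thallium stimulus after FluxOR II dye loading; series mostly up to about 77 µM; nearly all actives have a fitted effect of over 50% in size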
Voltage-gated inwardly rectifying potassium channel KCNH2 (Homo sapiens), sequence (Q12809 whole entry, looked up): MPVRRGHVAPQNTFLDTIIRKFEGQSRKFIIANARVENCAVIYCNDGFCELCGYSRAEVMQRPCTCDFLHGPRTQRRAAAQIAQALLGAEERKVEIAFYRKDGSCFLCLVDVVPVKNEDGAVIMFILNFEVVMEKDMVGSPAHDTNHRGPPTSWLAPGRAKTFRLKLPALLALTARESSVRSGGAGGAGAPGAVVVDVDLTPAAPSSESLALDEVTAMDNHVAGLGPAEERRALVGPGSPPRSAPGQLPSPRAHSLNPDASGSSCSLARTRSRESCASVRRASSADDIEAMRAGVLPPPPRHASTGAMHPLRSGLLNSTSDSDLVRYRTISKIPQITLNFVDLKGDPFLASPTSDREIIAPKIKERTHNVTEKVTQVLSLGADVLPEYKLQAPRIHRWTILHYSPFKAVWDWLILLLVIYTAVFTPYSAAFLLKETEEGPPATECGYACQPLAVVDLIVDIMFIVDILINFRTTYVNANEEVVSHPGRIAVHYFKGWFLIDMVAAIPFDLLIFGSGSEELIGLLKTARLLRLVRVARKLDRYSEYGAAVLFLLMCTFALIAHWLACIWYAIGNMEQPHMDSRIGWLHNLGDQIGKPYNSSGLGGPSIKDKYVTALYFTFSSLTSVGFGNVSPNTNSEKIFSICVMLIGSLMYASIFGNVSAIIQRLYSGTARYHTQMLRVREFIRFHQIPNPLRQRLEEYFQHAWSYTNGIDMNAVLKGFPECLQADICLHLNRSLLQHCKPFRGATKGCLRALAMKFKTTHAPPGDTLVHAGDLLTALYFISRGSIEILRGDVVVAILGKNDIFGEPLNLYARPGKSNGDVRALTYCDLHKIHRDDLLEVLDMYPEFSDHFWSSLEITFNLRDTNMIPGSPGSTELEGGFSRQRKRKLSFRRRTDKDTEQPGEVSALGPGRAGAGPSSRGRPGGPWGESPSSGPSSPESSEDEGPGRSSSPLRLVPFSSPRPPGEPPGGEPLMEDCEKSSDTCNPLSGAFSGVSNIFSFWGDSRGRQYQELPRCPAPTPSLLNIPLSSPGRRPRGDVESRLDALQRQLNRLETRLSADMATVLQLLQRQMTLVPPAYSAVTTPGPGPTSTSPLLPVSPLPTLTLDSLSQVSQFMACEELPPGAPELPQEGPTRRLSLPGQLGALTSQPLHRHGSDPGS
Outline: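 Thallium served as the potassium surrogate; its influx into dye-loaded U2OS cells carrying the channel was measured by fluorescence over 2 min.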

[6] = target: Cytochrome P450 3A4 (Homo sapiens) (UniProt P08684); test: Cytochrome P450 Family 3 Subfamily A Member 4 (CYP3A4) small molecule antagonists: luciferase reporter qHTS assay (AID 1671201)
Cytochrome P450 3A4 (Homo sapiens), sequence (P08684 whole entry, looked up): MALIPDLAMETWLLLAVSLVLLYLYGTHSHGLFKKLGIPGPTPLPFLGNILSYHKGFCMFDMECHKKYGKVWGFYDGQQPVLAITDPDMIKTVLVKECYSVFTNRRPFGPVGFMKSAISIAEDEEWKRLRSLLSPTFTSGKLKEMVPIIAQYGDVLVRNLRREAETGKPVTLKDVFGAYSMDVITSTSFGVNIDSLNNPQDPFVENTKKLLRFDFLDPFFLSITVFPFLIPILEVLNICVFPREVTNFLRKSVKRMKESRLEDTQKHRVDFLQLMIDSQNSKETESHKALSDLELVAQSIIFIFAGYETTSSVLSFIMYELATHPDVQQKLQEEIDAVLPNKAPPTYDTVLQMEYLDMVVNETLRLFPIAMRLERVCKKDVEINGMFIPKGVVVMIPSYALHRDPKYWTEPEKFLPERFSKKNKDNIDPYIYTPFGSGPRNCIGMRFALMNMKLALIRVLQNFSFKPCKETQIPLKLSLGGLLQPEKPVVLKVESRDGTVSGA
Outline: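 Relative luminescence units after 20 min with luciferin detection reagent served as read-out. Beforehand, CYP3A4 turned over a proluciferin substrate for 1 h at room temperature with NADPH regeneration, following 10 min compound preincubation.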

C=C(C)[C@@H]1CCC2=CC(=O)C[C@@H](C)[C@]2(C)C1
Potency [1]: inactive | Potency [2]: 6.33 µM (active) | Potency [3]: 39.9 µM (active) | Potency [4]: inactive | Potency [5]: inactive | Potency [6]: inactive

CNC(=O)c1c(I)c(NC(=O)CCCCC(=O)Nc2c(I)c(C(=O)O)c(I)c(C(=O)NC)c2I)c(I)c(C(=O)O)c1I
Potency [1]: inactive | Potency [2]: inactive | Potency [3]: inactive | Potency [4]: inactive | Potency [6]: inactive

O=C(O)Cc1cc(I)c(Oc2cc(I)c(O)c(I)c2)c(I)c1
Potency [1]: inactive | Potency [2]: inactive | Potency [3]: 34.9 µM (active) | Potency [4]: inactive | Potency [6]: inactive

O=C(O)c1ccc[n+]([O-])c1
Potency [1]: inactive | Potency [2]: inactive | Potency [3]: inactive | Potency [4]: inactive | Potency [5]: inactive | Potency [6]: inactive

CO[Si](CCCNCCC[Si](OC)(OC)OC)(OC)OC
Potency [1]: inactive | Potency [2]: inactive | Potency [3]: inactive | Potency [4]: inactive | Potency [6]: inactive

CCCCC=O
Potency [1]: inactive | Potency [2]: 71 µM (active) | Potency [3]: 79.6 µM (active) | Potency [4]: inactive | Potency [5]: inactive | Potency [6]: inactive

O=c1[nH]c(=O)n([C@H]2O[C@H](CO)[C@@H](O)[C@@H]2O)cc1/C=C\Br
Potency [1]: inactive | Potency [2]: inactive | Potency [3]: inactive | Potency [4]: inactive | Potency [5]: inactive | Potency [6]: inactive

OCCN1C[C@H](O)[C@@H](O)[C@H](O)[C@H]1CO
Potency [1]: inactive | Potency [2]: inactive | Potency [3]: inactive | Potency [4]: inactive | Potency [5]: inactive | Potency [6]: inactive

CCC(C(=O)NC(N)=O)c1ccccc1 (configuration not stated)
Potency [1]: inactive | Potency [2]: 79.6 µM (active) | Potency [3]: inactive | Potency [4]: 28.3 µM (active) | Potency [5]: inactive | Potency [6]: inactive

CO[Si](OC)(OC)OC
Potency [1]: inactive | Potency [2]: inactive | Potency [3]: inactive | Potency [4]: 31 µM (active) | Potency [5]: inactive | Potency [6]: inactive

OC1OC[C@@H](O)[C@H](O)[C@H]1O (some centres not stated)
Potency [1]: inactive | Potency [2]: inactive | Potency [3]: inactive | Potency [4]: inactive | Potency [6]: inactive
